Data from PubChem BioAssay (Tox21).
Records with an inconclusive call do not appear. The source made the active and inactive calls. Unless noted, calls follow the shape of the dose curve; as a rule, active = well fitted curve in the direction sought with a large enough effect in the repeat runs; inconclusive = weak or mixed curves; inactive = no such curve, though single readings can be large; an effect the other way counts as inactive or inconclusive.

Legend:
[1] = target: Thyrotropin receptor (Homo sapiens) (UniProt P16473); assay: qHTS assay to identify small molecule antagonists of the thyroid stimulating hormone receptor (TSHR) signaling pathway (AID 1259385; calls by dose curve; also: nearly all actives have a fitted effect of over 20% in size)
Outline: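 Antagonist mode: compound-treated TSHR-expressing HEK293 cells were stimulated with 1.5 ng/mL TSH (final) in presence of Ro20-1724 for 30 min at RT. HTRF cAMP detection after 1 h; each compound tested at 15 concentrations, triplicate.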

[2] = qHTS assay to identify small molecule agonists of the estrogen receptor alpha (ER-alpha) signaling pathway in the presence of an antagonist - cell viability counter screen (AID 1259386);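 also: series mostly up to about 92 µM; cells exposed to compounds for 22 h at 37 °C before the viability read; nearly all actives have a fitted effect of over 30% in size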
Outline: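 Steps: 5-day stripped-FBS culture; seed and incubate 24hr; add ICI-182,780 (10.0nM final); pin 15-point compound titration; incubate 22hr at 37C; add CellTiter-Fluor at 21hr; read fluorescence.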

[3] = target: Progesterone receptor (Homo sapiens) (UniProt P06401); assay: qHTS assay to identify small molecule antagonists of the progesterone receptor (PR) signaling pathway (AID 1346795; active = well fitted inhibition curve with a large enough effect in the signal ratio in the repeat runs, not every such curve was filed as active; the % refers to the signal ratio)
Outline: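 Stimulus R5020 at 1 nM final; cells HEK293T PR-UAS-bla; medium with 2% charcoal-stripped FBS; compound exposure 16 hr at 37C, 5% CO2; detection by FRET beta-lactamase substrate, 2 hr, room temperature.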

[4] = qHTS assay to identify small molecule antagonists of the progesterone receptor (PR) signaling pathway - cell viability counter screen (AID 1346798); also: series mostly up to about 92 µM; nearly all actives have a fitted effect of over 50% in size
Outline: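 In the same plates used for the beta-lactamase readout, cell viability of compound- and R5020-treated PR-UAS-bla HEK293T cells (16 hr, 37C) was assessed by CellTiter-Glo luminescence.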

[5] = qHTS assay to identify small molecule antagonists of the TGF-beta/Smad signaling pathway - cell viability counter screen (AID 1346824); also: nearly all actives have a fitted effect of over 50% in size
Outline: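 Cytotoxicity counter-screen run in the same wells as the beta-lactamase Smad reporter read: CellTiter-Glo luminescence after 30 min at room temperature. HEK 293T SBE-bla cells had 5 hr compound exposure at 37 C with TGF-beta1 (0.25 ng/mL stock).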

[6] = qHTS assay to identify small molecule agonists of the TGF-beta/Smad signaling pathway (AID 1346859; active = well fitted activation curve with a large enough effect in the signal ratio in the repeat runs, not every such curve was filed as active; the % refers to the signal ratio; also: series mostly up to about 77 µM)
Outline: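 Screening used HEK 293T SBE-bla cells at 4,000/well. Test agents: 5 hr, 37 C. Detection: FRET substrate, 2 hr RT, then excitation 405 nm with emissions at 460 and 530 nm.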

[7] = Human pregnane X receptor (PXR) small molecule agonists, qHTS cell viability counter screen (AID 1346977); also: nearly all actives have a fitted effect of over 50% in size
Outline: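 In each well, the PXR reporter HepG2 line was checked for viability: CellTiter-Fluor reagent added 23hr post-dosing, fluorescence read after 1hr incubation at 37C.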

[8] = Caspase-3/7 induction in HepG2 cells by small molecules, qHTS assay (AID 1346978); also: nearly all actives have a fitted effect of over 15% in size
Outline: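 Caspase-3/7 induction was measured by Caspase-Glo 3/7 luminescence (30 min, room temperature) after a 17 hr compound exposure of wild-type HepG2 cells seeded at 2,000 per well and pre-incubated 5 hr.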

[9] = Caspase-3/7 induction in CHO-K1 cells by small molecules, qHTS cell viability counter screen (AID 1346979); also: nearly all actives have a fitted effect of over 35% in size
Outline: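 Following a 5hr settling period, CHO-K1 cells at 1,500 per well received DMSO-dissolved compounds. Cell viability was quantified 16hr later by CellTiter-Fluor fluorescence, measured after 1hr with reagent at 37C.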

[10] = Caspase-3/7 induction in CHO-K1 cells by small molecules, qHTS assay (AID 1346980); also: nearly all actives have a fitted effect of over 15% in size
Outline: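 Luminescent Caspase-Glo 3/7 read (30min, room temperature) quantified apoptosis induction. Cells were wild-type CHO-K1, treated with compound for 17hr at 37 C and 5% CO2.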

[11] = Caspase-3/7 induction in HepG2 cells by small molecules, qHTS cell viability counter screen (AID 1346981); also: series mostly up to about 92 µM; nearly all actives have a fitted effect of over 30% in size
Outline: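 The parent HepG2 line is plated at 2,000 cells per well and rested 5 hr before compound pinning from DMSO stocks. Following a 16-hr treatment at 37 C, a fluorogenic live-cell substrate (CellTiter-Fluor) reports viability after 1 hr.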

[12] = target: Progesterone receptor (Homo sapiens) (UniProt P06401); assay: qHTS assay to identify small molecule agonists of the progesterone receptor (PR) signaling pathway (AID 1346784; calls by dose curve; also: nearly all actives have a fitted effect of over 30% in size)
Outline: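 Reporter assay, GripTite PR-UAS-bla HEK 293T cells: 16 hr exposure to DMSO-dissolved compounds at 37C, 5% CO2, in steroid-depleted (2% charcoal-stripped FBS) medium; beta-lactamase measured by FRET fluorescence.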

[13] = target: Thyrotropin-releasing hormone receptor (Homo sapiens) (UniProt P34981); assay: qHTS assay to identify small molecule antagonists of the thyrotropin-releasing hormone receptor (TRHR) signaling pathway (AID 1346877; active = well fitted inhibition curve with a large enough effect in the repeat runs, not every such curve was filed as active; also: series mostly up to about 51 µM)
Outline: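 Human TRHR in HEK293 cells; inhibition of the intracellular calcium rise triggered by 1 nM TRH was followed by fluorescence over 3 min. Compounds were run at 15 concentrations, three replicates each.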

[14] = target: Thyrotropin-releasing hormone receptor (Homo sapiens) (UniProt P34981); assay: qHTS assay to identify small molecule agonists of the thyrotropin-releasing hormone receptor (TRHR) signaling pathway (AID 1346891; calls by dose curve; also: series mostly up to about 58 µM)
Outline: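 Readout was intracellular calcium fluorescence in TRHR-Hek293 cells. Cells were incubated 18 h, dye-loaded 2 h at 37 °C, and treated with compound in agonist mode.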

[15] = target: Nuclear receptor subfamily 1 group I member 2 (Homo sapiens) (UniProt O75469); assay: Human pregnane X receptor (PXR) small molecule agonists, qHTS assay (AID 1346982); also: nearly all actives have a fitted effect of over 35% in size; also: potency is read from the fitted curve at half-maximal effect
Outline: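 After plating in 5% charcoal-stripped FBS and a 5 hr rest, PXR-Luc HepG2 cells received compounds in DMSO. Following 24 hr at 37 C, ONE-Glo was added and light output read.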

[16] = target: Nuclear receptor subfamily 1 group I member 2 (Homo sapiens) (UniProt O75469); assay: CYP3A4 induction through human pregnane X receptor (PXR) by small molecules, qHTS assay (AID 1346984); also: nearly all actives have a fitted effect of over 40% in size
Outline: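 Human PXR activation is tracked via CYP3A4 promoter-luciferase in DPX-2 (HepG2) cells. Compounds treat cells for 24hr at 37C, and luminescence is read after One-Glo.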

[17] = qHTS assay to identify small molecule agonists of the progesterone receptor (PR) signaling pathway - cell viability counter screen (AID 1346799; calls by dose curve; also: nearly all actives have a fitted effect of over 45% in size)
Outline: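 Multiplexed viability read: CellTiter-Glo luminescence, 30 min RT, following LiveBLAzer FRET measurement on PR-UAS-bla HEK293T cells exposed to compounds 16 hr.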

[18] = qHTS assay to identify small molecule agonists of the TGF-beta/Smad signaling pathway - cell viability counter screen (AID 1346829); also: top concentration of the series differs between compounds; nearly all actives have a fitted effect of over 45% in size
Outline: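 Tox21 qHTS format: SBE-bla HEK 293T cells treated with DMSO-dissolved compounds for 5 hr; CellTiter-Glo luminescence after 30 min at room temperature.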

[19] = target: Nuclear receptor subfamily 1 group I member 2 (Rattus norvegicus) (UniProt Q9R1A7); assay: Rat pregnane X receptor (rPXR) activation by small molecules, qHTS assay (AID 1346983); details: rPXR luciferase reporter cells, One-Glo luminescence, 24 h; hits give high values; also: nearly all actives have a fitted effect of over 20% in size
Outline: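 Luminescent readout (One-Glo luciferase, 30 min room temperature) followed 24 hr compound treatment at 37 C of rPXR cells plated 2,000 per well and preincubated 5hr; qHTS format with compounds delivered in DMSO.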

[20] = target: Nuclear receptor subfamily 1 group I member 2 (Homo sapiens) (UniProt O75469); assay: Human pregnane X receptor (PXR) activation by small molecules, qHTS assay (AID 1346985); also: nearly all actives have a fitted effect of over 40% in size
Outline: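 DPX-2 cells (HepG2 co-transfected with a PXR response element and a CYP3A4-promoter luciferase construct) were seeded at 2,000 per well, rested 5 hr at 37C, then exposed to DMSO-dissolved compounds for 24 hr. Activation was read as luciferase luminescence.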
% is scaled to controls: 0 for no effect and ±100 for the full control effect.

Sequence of Nuclear receptor subfamily 1 group I member 2 (Homo sapiens) (O75469 whole entry, looked up): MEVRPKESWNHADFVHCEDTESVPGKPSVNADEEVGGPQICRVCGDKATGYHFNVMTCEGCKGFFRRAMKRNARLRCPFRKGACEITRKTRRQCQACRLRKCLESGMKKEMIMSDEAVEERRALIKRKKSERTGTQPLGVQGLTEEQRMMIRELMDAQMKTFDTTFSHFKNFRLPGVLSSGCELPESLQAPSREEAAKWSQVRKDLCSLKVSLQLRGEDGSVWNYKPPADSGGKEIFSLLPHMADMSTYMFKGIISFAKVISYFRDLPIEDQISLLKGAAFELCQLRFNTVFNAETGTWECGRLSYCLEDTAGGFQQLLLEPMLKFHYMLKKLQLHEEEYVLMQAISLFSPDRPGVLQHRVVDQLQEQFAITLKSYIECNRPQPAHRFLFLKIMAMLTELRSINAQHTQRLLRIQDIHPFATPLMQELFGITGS
Sequence of Progesterone receptor (Homo sapiens) (P06401 whole entry, looked up): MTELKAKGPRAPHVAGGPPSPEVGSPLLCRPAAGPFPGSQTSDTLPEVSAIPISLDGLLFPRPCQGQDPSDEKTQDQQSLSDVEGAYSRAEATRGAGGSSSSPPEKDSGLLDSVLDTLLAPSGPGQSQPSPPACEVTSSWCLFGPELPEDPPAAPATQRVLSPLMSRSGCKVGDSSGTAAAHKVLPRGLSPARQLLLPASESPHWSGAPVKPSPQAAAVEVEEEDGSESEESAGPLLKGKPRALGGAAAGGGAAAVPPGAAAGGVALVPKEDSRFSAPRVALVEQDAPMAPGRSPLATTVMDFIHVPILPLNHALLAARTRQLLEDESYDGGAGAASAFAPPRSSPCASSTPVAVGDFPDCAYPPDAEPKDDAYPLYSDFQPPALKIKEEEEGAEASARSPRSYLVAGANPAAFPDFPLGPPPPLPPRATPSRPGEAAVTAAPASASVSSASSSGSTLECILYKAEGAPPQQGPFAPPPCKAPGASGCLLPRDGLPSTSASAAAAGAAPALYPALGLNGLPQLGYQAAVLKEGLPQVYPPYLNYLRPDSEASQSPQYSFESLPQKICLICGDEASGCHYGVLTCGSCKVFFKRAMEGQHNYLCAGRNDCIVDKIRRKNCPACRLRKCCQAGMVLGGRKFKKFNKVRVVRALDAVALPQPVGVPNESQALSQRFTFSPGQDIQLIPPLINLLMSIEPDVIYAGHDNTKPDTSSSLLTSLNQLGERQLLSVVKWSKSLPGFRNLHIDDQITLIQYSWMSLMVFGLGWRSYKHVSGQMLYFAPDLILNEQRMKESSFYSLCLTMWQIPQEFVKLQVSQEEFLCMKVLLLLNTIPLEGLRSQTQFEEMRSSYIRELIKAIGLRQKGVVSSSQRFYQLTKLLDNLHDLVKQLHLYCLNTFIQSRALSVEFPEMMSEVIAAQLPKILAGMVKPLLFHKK
Sequence of Thyrotropin-releasing hormone receptor (Homo sapiens) (P34981 whole entry, looked up): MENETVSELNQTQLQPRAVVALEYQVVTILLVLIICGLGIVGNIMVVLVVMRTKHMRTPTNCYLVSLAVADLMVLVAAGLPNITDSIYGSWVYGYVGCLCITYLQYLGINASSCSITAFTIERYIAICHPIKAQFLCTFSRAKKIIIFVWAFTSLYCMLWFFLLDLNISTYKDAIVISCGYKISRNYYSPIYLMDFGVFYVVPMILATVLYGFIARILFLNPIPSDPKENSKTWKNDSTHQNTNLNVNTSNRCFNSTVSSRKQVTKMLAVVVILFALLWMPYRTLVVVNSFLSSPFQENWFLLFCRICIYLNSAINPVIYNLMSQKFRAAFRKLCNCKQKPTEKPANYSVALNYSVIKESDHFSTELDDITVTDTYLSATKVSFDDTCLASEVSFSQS
Sequence of Thyrotropin receptor (Homo sapiens) (P16473 whole entry, looked up): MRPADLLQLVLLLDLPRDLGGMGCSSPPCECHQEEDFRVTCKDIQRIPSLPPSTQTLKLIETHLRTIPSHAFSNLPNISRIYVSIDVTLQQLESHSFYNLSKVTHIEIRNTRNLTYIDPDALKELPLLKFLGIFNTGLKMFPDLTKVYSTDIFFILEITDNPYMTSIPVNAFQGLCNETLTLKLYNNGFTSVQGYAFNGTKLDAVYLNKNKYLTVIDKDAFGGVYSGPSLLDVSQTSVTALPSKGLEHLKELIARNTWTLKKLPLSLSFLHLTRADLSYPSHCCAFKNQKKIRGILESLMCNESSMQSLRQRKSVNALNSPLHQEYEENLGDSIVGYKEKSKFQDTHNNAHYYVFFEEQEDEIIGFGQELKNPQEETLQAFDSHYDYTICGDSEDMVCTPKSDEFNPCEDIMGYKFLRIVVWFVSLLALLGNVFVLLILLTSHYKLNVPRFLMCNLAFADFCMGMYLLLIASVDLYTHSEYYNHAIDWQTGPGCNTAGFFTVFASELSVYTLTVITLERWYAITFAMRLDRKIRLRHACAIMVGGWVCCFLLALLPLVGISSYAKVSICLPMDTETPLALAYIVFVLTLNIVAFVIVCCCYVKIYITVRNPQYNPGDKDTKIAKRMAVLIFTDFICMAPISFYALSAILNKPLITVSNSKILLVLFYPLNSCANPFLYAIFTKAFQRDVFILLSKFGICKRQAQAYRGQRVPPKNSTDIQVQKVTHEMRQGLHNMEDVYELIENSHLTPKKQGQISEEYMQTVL
Sequence of Nuclear receptor subfamily 1 group I member 2 (Rattus norvegicus) (Q9R1A7 whole entry, looked up): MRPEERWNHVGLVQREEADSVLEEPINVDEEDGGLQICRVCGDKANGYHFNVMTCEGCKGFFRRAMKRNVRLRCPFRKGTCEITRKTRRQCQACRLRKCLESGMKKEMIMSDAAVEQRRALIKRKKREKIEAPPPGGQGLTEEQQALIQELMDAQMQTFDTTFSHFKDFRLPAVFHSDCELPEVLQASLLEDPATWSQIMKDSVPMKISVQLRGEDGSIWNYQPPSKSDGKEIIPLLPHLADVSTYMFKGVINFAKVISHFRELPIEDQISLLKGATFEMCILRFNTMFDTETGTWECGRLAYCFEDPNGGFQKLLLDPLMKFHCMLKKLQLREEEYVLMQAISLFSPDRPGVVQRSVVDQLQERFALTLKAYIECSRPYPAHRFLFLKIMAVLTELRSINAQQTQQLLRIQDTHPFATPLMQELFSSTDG

CC[C@H](N)c1ccccc1
inactive: outcome [1] | Potency [2] | Potency [3] | Potency [4] | outcome [5] | outcome [6] | Potency [7] | outcome [8] | Potency [9] | outcome [10] | Potency [11]

C=C1C[C@@H]2[C@H](CC[C@]3(C)C(=O)CC[C@@H]23)[C@@]2(C)C=CC(=O)C=C12
active: Potency [15] 26.6 µM
inactive: outcome [1] | Potency [12] | Potency [4] | outcome [5] | Potency [13] | outcome [14] | Potency [7] | outcome [8] | outcome [10] | Potency [11] | Potency [16]

CC(C)NCC(O)c1ccc([N+](=O)[O-])cc1 (centres undefined)
inactive: outcome [1] | Potency [2] | Potency [12] | Potency [17] | outcome [5] | outcome [6] | Potency [13] | outcome [14] | Potency [7] | outcome [8] | Potency [9] | outcome [10] | Potency [11]

CC(Cc1ccccc1)NCCn1cnc2c1c(=O)n(C)c(=O)n2C (centres undefined)
inactive: outcome [1] | Potency [12] | Potency [3] | Potency [4] | outcome [5] | outcome [6] | Potency [13] | outcome [14] | Potency [7] | outcome [8] | Potency [11] | Potency [15]

CCNc1nc(NCC)nc(SC)n1
inactive: outcome [1] | Potency [2] | Potency [12] | Potency [4] | outcome [5] | outcome [6] | Potency [13] | outcome [14] | Potency [7] | outcome [8] | Potency [9] | outcome [10] | Potency [11]

CCN[C@@H](C)Cc1cccc(C(F)(F)F)c1
inactive: outcome [1] | Potency [2] | Potency [4] | outcome [5] | Potency [18] | outcome [6] | Potency [13] | outcome [14] | Potency [7] | outcome [8] | Potency [11]

Cc1ccc(-c2nc3ccc(C)cn3c2CC(=O)N(C)C)cc1
inactive: outcome [1] | Potency [12] | Potency [3] | Potency [4] | Potency [17] | outcome [5] | Potency [18] | outcome [6] | Potency [13] | outcome [14] | Potency [7] | outcome [8] | Potency [9] | outcome [10] | max activation [19] 1.42% | Potency [16] | Potency [20]

CNC(=O)O/N=C(/CSC)C(C)(C)C
inactive: outcome [1] | Potency [2] | Potency [4] | outcome [5] | Potency [18] | outcome [6] | Potency [13] | outcome [14] | Potency [7] | outcome [8] | Potency [9] | outcome [10] | Potency [11]

CCN[C@H](C)Cc1cccc(C(F)(F)F)c1
inactive: outcome [1] | Potency [12] | Potency [3] | outcome [5] | Potency [18] | outcome [6] | Potency [13] | outcome [14] | Potency [7] | outcome [8] | outcome [10] | Potency [11] | Potency [15]

CC(C)(C)C(=O)Cl
inactive: outcome [1] | Potency [2] | Potency [4] | Potency [17] | outcome [5] | Potency [18] | outcome [6] | Potency [13] | outcome [14] | Potency [7] | outcome [8] | outcome [10] | Potency [11] | Potency [15]
